From PubChem
TGFb inhibitor – inhibitors of TGF-b signaling | 1.2% of 410,000 active | Potency, µM (doses to about 46.1 µM), without a hit: at the highest dose activity, negative = inhibition, hits mostly inhibitors | AID 588855 | HepG2 CAGA-GFP TGF-b/SMAD3 reporter, GFP fluorescence, 18 h; TGF-beta stimulated, 500 pg/mL final; note: % is set by controls: 0 for no effect and ±100 for the full control effect; nearly all actives have a fitted effect of over 65% in size
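HEPG2 CAGA-GFP cells (1000/well, DMEM with 1% FBS) were pre-incubated 2 h at 37 degrees C, given compound by pin tool, then stimulated with TGF-beta at 500 pg/mL final for 18 h before per-cell GFP fluorescence imaging.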
TDP1 cell noCPT – qHTS for Inhibitors of human tyrosyl-DNA phosphodiesterase 1 (TDP1): qHTS in cells in absence of CPT. Potency, µM (doses to about 46.2 µM), for inactives: at the top dose activity change, negative = growth inhibition, actives largely listed as inhibitors. DT40 Tdp1-/- hTDP1 cells, no CPT, ATP luminescence, 48 h. AID 686978, 2013. 15% of 420,000 active; note: % is set by controls: 0 for no effect and ±100 for the full control effect; nearly all actives have a fitted effect of over 55% in size
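Compound effects on proliferation are scored in DT40 Tdp1-/-;hTDP1 cells in the absence of CPT. ATP levels (CellTiter-Glo luminescence) are recorded after a ≥48 hr, 37 °C incubation.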
HepG2 tox – kills HepG2 cells in TGF-b inhibitor counter-screen. Potency, µM (doses to about 46.1 µM), inactives show top-dose activity change, negative = cytotoxicity, usual class: cytotoxic. AID 588856. 0.76% of 410,000 active. HepG2 CAGA-GFP viability, ATP luminescence, 18 h
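CellTiter-Glo luminescence gave cytotoxicity after 18 hours at 37 degrees C. The cells were HepG2 CAGA-GFP in 1% FBS DMEM, stimulated with 500 pg/mL TGF-beta after compound addition. %Activity was normalised to no-cell wells (complete cell-killing) and DMSO (no toxicity), and curves were fitted and classified.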
HT1080 IDH1KD tx – HT-1080 IDH1 knockdown cell toxicity (counter line) | HT-1080 IDH1 knockdown viability, ATP luminescence, 48 h | Potency, µM (titrated, usually from 46.1 µM), for inactives: top-dose activity, negative = toxicity, most hits filed as cytotoxic | 2% of 360,000 active | AID 686971;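 note: 0% = DMSO wells and -100% = cell-free medium wells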
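In this qHTS, HT-1080 cells depleted of IDH1 are exposed for 48 h at 37 °C to compound titrations. Toxicity is scored from CellTiter-Glo luminescence, with DMSO as full viability and medium alone as none.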
HT1080NT lethal – kills 2HG-producing HT-1080-NT fibrosarcoma cells | HT-1080-NT fibrosarcoma viability, CellTiter-Glo ATP luminescence, 48 h | Potency, µM (doses to about 46.1 µM), for inactives: at the highest dose activity, negative = less viability, usual class: cytotoxic | 1.6% of 360,000 active;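 note: NT is the 2HG producing partner of a matched IDH1 knockdown line; 0% = DMSO-treated cells and -100% = media-only wells without cells; nearly all actives have a fitted effect of over 55% in size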
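750 cells/well, RPMI + 5% FBS; 2 h settle, compound pin-transfer, 48 h at 37 degrees C. CellTiter-Glo 10 min RT, luminescence. Normalized to DMSO and media-only wells.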
TDP1 cell CPT – DT40-hTDP1 cell growth loss with CPT; chicken DT40 Tdp1-/-;hTDP1 cells + 20 nM CPT, ATP luminescence, 48 h; Potency, µM (top dose mostly 46.2 µM), for inactives: at the top dose activity change, negative = growth inhibition, hits mostly inhibitors; 12% of 420,000 active; AID 686979; note: % is set by controls: 0 for no effect and ±100 for the full control effect; nearly all actives have a fitted effect of over 55% in size
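Chicken DT40 Tdp1-/- cells stably complemented with human TDP1 were seeded at 400 cells/well in medium containing 20 nM camptothecin, exposed to pin-transferred compounds, and grown at 37 °C for at least 48 hr. Viability was read as ATP luminescence.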
* hit, by the source's call; ? = inconclusive; / = no result shown. The list is not random: actives were taken first. Their share in the collection is about 17%. Calls come from the whole dose curve; as a rule, active = well fitted curve in the direction sought with a large enough effect; inconclusive = small, poorly fitted or top-dose-only effect, or another doubt; inactive = no such curve, though single readings can be large; an effect the other way counts as inactive or inconclusive. Potency is the fitted concentration of half-maximal effect.

SMILES	TGFb inhibitor	TDP1 cell noCPT	HepG2 tox	HT1080 IDH1KD tx	HT1080NT lethal	TDP1 cell CPT
O=C(NCC1CCCO1)c1cccc(S(=O)(=O)N2CCCCC2)c1 (configuration not stated)	3%	-4%	4%	1%	8%	-2%
O=C(NCCN1CCOCC1)c1ccccc1N1C(=O)[C@@H]2Cc3c([nH]c4ccccc34)C(c3ccc(F)cc3)N2C1=O (some centres not stated)	9%	?	-24%	-3%	2%	15µM*
CCc1cc(C(=O)NC2CCCN(Cc3ccccc3F)C2)n(C)n1 (configuration not stated)	-19%	9.2µM*	-19%	-4%	-2%	6.5µM*
COc1cc2c(NC3CCN(C)CC3)nc(N3CCCN(C)CC3)nc2cc1OCCCCC(N)=O	/	-12%	/	6%	23%	8%
O=C(NCCN1CCOCC1)C1(C(F)(F)F)CC(CCCO)CCCO1 (configuration not stated)	9%	/	6%	/	/	/
COc1ccccc1-c1coc2cc(OC(=O)/C=C/c3ccccc3)ccc2c1=O	-24%	-21%	0%	-4%	-1%	-29%
CCOc1ccc2[nH]c3c(NCCC(C)C)ncnc3c2c1	?	18µM*	-35%	?	?	26µM*
COc1ccc([N+](=O)[O-])cc1COc1ccc2c(-c3ccccc3)cc(=O)oc2c1	7%	-9%	1%	0%	1%	?
CC1C(c2ccccc2)N(C)C(c2ccccc2)C(C)C1(O)C#Cc1ccccc1 (configuration not stated)	11µM*	10µM*	-31%	?	-7%	9.2µM*
O=C(CNC(=O)c1ccc2c(c1)OCO2)N/N=C(Br)/C=C/c1ccccc1	-12%	7.3µM*	17%	15µM*	?	2.6µM*
COc1ccccc1/C=C(/C(=O)OCC(=O)Nc1cc(C)ccc1C)c1ccccc1	-19%	21µM*	-19%	-1%	-2%	26µM*
CCOC(=O)c1c(C)c(-c2ccccc2)n(CC(=O)NC2CCCCC2)c1C	1%	-10%	-6%	/	/	1%
COc1ccccc1NS(=O)(=O)c1cc(NC(=O)Nc2cccc(C)c2)ccc1N1CCCCC1	-1%	9.2µM*	3%	1%	-3%	15µM*
CC(C)[C@H](NS(=O)(=O)c1ccccc1)C(=O)Nc1nccs1	-7%	-26%	-25%	-5%	-12%	-7%
CCOc1ccc(CCN2C(=O)C(=O)N([C@@H](Cc3ccccc3)CN3CCC[C@H]3CN3C(=O)C(=O)NC[C@@H]3Cc3ccccc3)C[C@@H]2CC(C)C)cc1	/	18µM*	/	1%	-7%	?
Cc1ccc(-n2nc3c(=O)n(CCCC(=O)NCc4ccccc4C)nc(C)c3c2C)cc1	?	21µM*	-42%	8%	-8%	21µM*
O=C(CCN1C(=O)/C(=C/c2ccc(F)cc2)SC1=S)NNC(=O)c1cccnc1	-1%	9.2µM*	-2%	-10%	-1%	?
O=C(O)[C@H]1/C(=C/CO)O[C@@H]2CC(=O)N21	/	-14%	/	/	/	-1%
CCc1nc2c(c(SC)nn2-c2ccccc2)c(N)c1C(=O)OC	-25%	-14%	-33%	-2%	-1%	?
COc1ccc(-c2nnc(SCc3ccc(C(=O)O)cc3)n2C)cc1OC	7%	0%	2%	0%	-4%	1%
CC(=O)NC(c1ccco1)c1cc(Cl)c2ccc(Cl)nc2c1O (configuration not stated)	?	/	-35%	/	/	/
